The supplement of paper PMC12340860
± gives the standard deviation of the averaged measurements.

Each compound was assayed on Caenorhabditis elegans infected with Nematocida parisii (assay: progeny production of N. parisii-infected C. elegans relative to uninfected control; higher = stronger inhibition of microsporidia infection (rescue of reproduction)). Details: 60 µM; incubation time 5 days; spore dose (spores/uL): 18000.
Description: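 C. elegans N2 L1 larvae (100 per well, 96-well plate, K-medium with 5x E. coli OP50, 1% DMSO) were infected with Nematocida parisii spores (18,000 spores/uL) that had been pre-incubated for 1 h with each BU-CMD library compound at 60 uM. Plates were incubated 5 days at 21 C with shaking. Progeny were stained with rose bengal, scanned on a flatbed scanner and counted with WorMachine. Progeny number is expressed as % of uninfected DMSO controls on the same plate; three biological replicates per compound; hits were compounds with at least 60% progeny production.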

Compound | progeny production [%]
CC(=O)[C@@H]1[C@@H](C)N(Cc2ccccc2)C(=O)N[C@H]1c1cccc(C(F)(F)F)c1 | 33.2 ± 12
C=C(C)C[C@@H](O)COc1cc2c(cc1C1(c3cc4c(cc3OC[C@H](O)CC(=C)C)OCO4)C(=O)Nc3cc(F)ccc31)OCO2 | 20.5 ± 11
COC(=O)C1=C(C)N(CCc2cc(OC)c(OC)c(OC)c2)C(=O)N[C@H]1c1ccccc1 | 38.1 ± 18
COc1ccc(C2=CC3=C(Br)C(=O)C(C)(O)C(=O)C3=CO2)cc1 (centres undefined) | 80.6 ± 13
